Measured values as given in PubChem BioAssay.

test: E. coli acrAB mutant growth effects, primary screen, E. coli filamentation inducers, strain DRC39, OD650, 48 h (AID 1179);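 further: screen aims at cell division blockers that make cells filament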; conditions: E. coli DRC39 delta-acrAB growth, higher = more signal, called active from +8 up or from −8 down

z-score, inactive:
COCCOC(=O)N1C(=O)[C@@]2(c3cc(C#Cc4ccc(OC)cc4)ccc31)[C@H](c1ccc(OCCO)cc1)N1[C@H](c3ccccc3)[C@H](c3ccccc3)OC(=O)[C@H]1[C@@H]2C(=O)NC[C@H](O)c1ccccc1 -0.189
CC1CC/C=C\[C@H]2OC34C=CCN(Cc5ccccc5)C(=O)[C@H]3N(CCCCCCO)C(=O)[C@@H]4C2C(=O)O1 (stereo not given in full) 1.01
[N-]=[N+]=Nc1ccccc1[C@@H]1OC(c2ccc(OCCCO)cc2)=N[C@]1(CCS(=O)(=O)c1ccccc1)C(=O)NCC(O)CO (stereo not given in full) 0.638
COC(=O)[C@@]1(Cc2ccccc2)[C@H]2c3cc(C(=O)N(C)C)n(CCSC(=N)N)c3C[C@H]2CN1C(=O)c1ccccc1 -0.295
CC(C)[Si](C#CCCc1ccccc1)(O[C@H](c1ccccc1)c1cn(Cc2ccccc2)nn1)C(C)C 0.451
O=C(NCc1ccc(F)cc1)[C@H]1C[C@H]2C(=O)N3CCC[C@H]3C(=O)N2[C@H]1c1ccc(O)cc1 -0.545
COC(=O)[C@]1(Cc2ccccc2)N=C(c2ccc(OCCCO)cc2)O[C@@H]1c1ccccc1CN=[N+]=[N-] -0.88
CC(C)C[C@@H]1NC(=O)[C@@H]2C[C@H](C(=O)NCCCCCCNC(=O)CS)[C@H](c3cccc(OCCO)c3)N2C1=O -0.881
O=C1O[C@@H](c2ccccc2)[C@@H](c2ccccc2)N2[C@@H](c3ccc(OCCO)cc3)[C@]3(C(=O)Nc4ccc(C#CCCO)cc43)[C@@H](C(=O)O)[C@H]12 0.91
CCCC[C@H]1C[C@@H]1[C@@H]1N(C(C)=O)[C@H](c2cccc(OC)c2)CC12CC2 -0.791
C=C(COC)/C(=C/C[C@@H](OC(C)=O)c1ccccc1OCCO)c1cnc2ccccc2c1 -0.828
CN(C)CCCNC(=O)[C@@]1(C)c2ccccc2C(=O)N(Cc2ccc(OC(F)(F)F)cc2)[C@H]1c1ccc(CO)cc1 -1.26
C=CC[C@]1(C(=O)NCC(O)CO)COC(c2ccc(OCCCO)cc2)=N1 (stereo not given in full) -0.471
C=CCC(OC(C)=O)[C@@H]1[C@@H](N(Cc2cccc3ccccc23)C(=O)c2ccc(-c3ccccc3)cc2)c2cc(OCCCO)ccc2N1C(=O)Cc1ccc2ccccc2c1 (stereo not given in full) -0.236
CCCCCC1=C2CNC(CC(C)C)(C(=O)OC)C=C2C(C)C1=O (stereo not given) 0.501
CN1C(=O)[C@@H]2[C@@H](CC(COc3ccccc3)=C3[C@@H](CCc4ccccc4)OB(O)C[C@@H]32)C1=O -0.0443
COC(=O)[C@@]1(Cc2ccc(OC)cc2)[C@H]2c3cc(C(=O)N4CCCC4)n(Cc4ccc(C(F)(F)F)nc4)c3C[C@H]2CN1C(=O)c1ccccc1 -0.71
C=CCC(OC(C)=O)[C@@H]1[C@@H](N(Cc2cc3ccccc3o2)C(=O)Cc2ccc(OC)cc2)c2cc(OCCCO)ccc2N1C(=O)c1ccc2ccccc2n1 (stereo not given in full) 0.346
[N-]=[N+]=Nc1ccccc1[C@@H]1OC(c2ccc(OCCCO)cc2)=N[C@]1(Cc1ccccc1)C(=O)NCCN1CCOCC1 -0.382
COc1ccc(C(=O)Nc2cccc(CN3C(=O)[C@]4(O[C@H](CC(=O)N5Cc6ccccc6C[C@H]5CO)[C@@H]([Si](C)(C)c5ccc(OC)cc5)[C@@H]4C)c4ccccc43)c2)cc1 0.0565
C=CCN1C(=O)[C@@]2(O[C@@H](CCn3cc([C@H](O)c4ccccc4)nn3)[C@H]([Si](C)(C)c3ccc(OC)cc3)[C@H]2C)c2cc(N3C(=O)c4cccc5cccc3c45)ccc21 -0.0869
CC(C)(C)N1CC=CC23O[C@@H]4/C=C\CCCOC(=O)C4[C@H]2C(=O)N(CCCCCO)[C@@H]3C1=O (stereo not given in full) -0.0503
CN(C)CCCC[C@@H]1NC(=O)[C@@H]2C[C@H](C(=O)NCCCCCCNC(=O)CS)[C@H](c3ccc(O)cc3)N2C1=O -0.551
CC1CC/C=C\[C@H]2OC34C=CCN(CCN5CCOCC5)C(=O)[C@H]3N(CCCO)C(=O)[C@@H]4C2C(=O)O1 (stereo not given in full) -0.496
COc1ccccc1CN1C(=O)c2ccccc2[C@](Cc2ccccc2I)(C(=O)NCC(C)C)[C@@H]1c1ccc(CO)cc1 1.29
